The source of these data is PMC12820563, “FoxP3 forms a head-to-head dimer in vivo and stabilizes its multimerization on adjacent microsatellites”.

In all, about 16,000 sequences were measured (“rpm ratio (pull-down/input)”: median about 0.94, highest 2% from about 1.7 on). What follows is part of a selection rich in the highest values, with near analogues and random picks from the rest.

For the experiment, the target named is T1, MBP-FoxP1dN (Mus musculus, UniProt P58462 326-579).
T1 sequence: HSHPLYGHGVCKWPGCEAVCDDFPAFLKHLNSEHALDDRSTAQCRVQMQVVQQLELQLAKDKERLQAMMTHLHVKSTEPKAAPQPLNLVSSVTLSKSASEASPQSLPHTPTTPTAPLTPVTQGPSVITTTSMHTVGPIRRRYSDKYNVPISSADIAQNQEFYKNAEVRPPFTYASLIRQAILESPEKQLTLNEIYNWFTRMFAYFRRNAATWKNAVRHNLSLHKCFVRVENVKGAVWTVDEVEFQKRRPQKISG
Nature of the experiment: PD-seq (MBP pull-down with sequencing); 20 mM Tris-HCl pH 7.5, 100 mM NaCl, 1.5 mM MgCl2, 0.4 uM protein, 0.1 uM dsDNA library, 30 min, room temperature, amylose pull-down; high values mean tight binding. Conditions: protein: recombinant; tags: His6-MBP; chain copies: 2; dsDNA, one strand shown. The method in brief:
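The N-terminus-lacking fragment of mouse FoxP3 or FoxP1 carried a His6-MBP tag and was expressed in E. coli. At 0.4 µM it was incubated with 0.1 µM Klenow-filled degenerate double-stranded DNA library for 30 min at room temperature in Tris pH 7.5 buffer with NaCl and MgCl2, and complexes were caught on amylose resin, washed three times, released with proteinase K, PCR-barcoded and Illumina-sequenced. Binding is reads-per-million enrichment of pull-down over input with replicates pooled.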
Turning to “GATGATTGTTCTCCCAGCTGATGAATTTGCAATATCGAGTAAACAAATTTTCCTAATCTTTCTGTTCAAGCGCCATCTAC”, the binding signal is 1.34 RPM ratio (pull-down/input).

On to “GATGATTGTTCTCCCAGCTGATGAATTATTGATATCGAGTAAACAAATTTTCCTAATCTTTCTGTTCAAGCGCCATCTAC”, for which the binding signal is 1.53 RPM ratio (pull-down/input).

As to “GATGATTGTTCTCCCAGCTGATGAATTACGGCCTTCGAGTAAACAAATTTTCCTAATCTTTCTGTTCAAGCGCCATCTAC”, the binding signal is 0.977 RPM ratio (pull-down/input).

Take “GATGATTGTTCTCCCAGCTGATGAATTGCATTCTTCGAGTAAACAAATTTTCCTAATCTTTCTGTTCAAGCGCCATCTAC”: the binding signal is 1.61 RPM ratio (pull-down/input).

Regarding “GATGATTGTTCTCCCAGCTGATGAATTCTCTTTGTCGAGTAAACAAATTTTCCTAATCTTTCTGTTCAAGCGCCATCTAC”, the binding signal was 0.834 RPM ratio (pull-down/input).

As for “GATGATTGTTCTCCCAGCTGATGAATTATTAACATCGAGTAAACAAATTTTCCTAATCTTTCTGTTCAAGCGCCATCTAC”, the binding signal was 1.32 RPM ratio (pull-down/input).

Consider “GATGATTGTTCTCCCAGCTGATGAATTATACCTCTCGAGTAAACAAATTTTCCTAATCTTTCTGTTCAAGCGCCATCTAC”, for which the binding signal is 0.896 RPM ratio (pull-down/input).

“GATGATTGTTCTCCCAGCTGATGAATTCGTTTATTCGAGTAAACAAATTTTCCTAATCTTTCTGTTCAAGCGCCATCTAC”: the binding signal was 1.25 RPM ratio (pull-down/input).

In the case of “GATGATTGTTCTCCCAGCTGATGAATTGTTGCTGTCGAGTAAACAAATTTTCCTAATCTTTCTGTTCAAGCGCCATCTAC”, the binding signal was 2 RPM ratio (pull-down/input).

With “GATGATTGTTCTCCCAGCTGATGAATTTTTGCTATCGAGTAAACAAATTTTCCTAATCTTTCTGTTCAAGCGCCATCTAC”, the binding signal was 1.21 RPM ratio (pull-down/input).

As to “GATGATTGTTCTCCCAGCTGATGAATTTTTTGCATCGAGTAAACAAATTTTCCTAATCTTTCTGTTCAAGCGCCATCTAC”, the binding signal is 1.45 RPM ratio (pull-down/input).

As to “GATGATTGTTCTCCCAGCTGATGAATTGATGCACTCGAGTAAACAAATTTTCCTAATCTTTCTGTTCAAGCGCCATCTAC”, the binding signal is 1.72 RPM ratio (pull-down/input).

Take “GATGATTGTTCTCCCAGCTGATGAATTATTTTCATCGAGTAAACAAATTTTCCTAATCTTTCTGTTCAAGCGCCATCTAC”: the binding signal is 1.27 RPM ratio (pull-down/input).

Take “GATGATTGTTCTCCCAGCTGATGAATTTGTTGATTCGAGTAAACAAATTTTCCTAATCTTTCTGTTCAAGCGCCATCTAC”: the binding signal is 2.39 RPM ratio (pull-down/input).

On to “GATGATTGTTCTCCCAGCTGATGAATTGCAACAATCGAGTAAACAAATTTTCCTAATCTTTCTGTTCAAGCGCCATCTAC”, for which the binding signal was 1.91 RPM ratio (pull-down/input).

For “GATGATTGTTCTCCCAGCTGATGAATTACAGTTGTCGAGTAAACAAATTTTCCTAATCTTTCTGTTCAAGCGCCATCTAC”, the binding signal was 1.46 RPM ratio (pull-down/input).

On to “GATGATTGTTCTCCCAGCTGATGAATTTGTTATGTCGAGTAAACAAATTTTCCTAATCTTTCTGTTCAAGCGCCATCTAC”, for which the binding signal is 1.55 RPM ratio (pull-down/input).

As for “GATGATTGTTCTCCCAGCTGATGAATTTGCTGTGTCGAGTAAACAAATTTTCCTAATCTTTCTGTTCAAGCGCCATCTAC”, the binding signal was 1.14 RPM ratio (pull-down/input).

For “GATGATTGTTCTCCCAGCTGATGAATTGGCGCTATCGAGTAAACAAATTTTCCTAATCTTTCTGTTCAAGCGCCATCTAC”, the binding signal is 0.954 RPM ratio (pull-down/input).

In the case of “GATGATTGTTCTCCCAGCTGATGAATTCGATCATTCGAGTAAACAAATTTTCCTAATCTTTCTGTTCAAGCGCCATCTAC”, the binding signal was 0.949 RPM ratio (pull-down/input).

For the sequence “GATGATTGTTCTCCCAGCTGATGAATTTTGTTGTTCGAGTAAACAAATTTTCCTAATCTTTCTGTTCAAGCGCCATCTAC”, the binding signal is 2.84 RPM ratio (pull-down/input).

With “GATGATTGTTCTCCCAGCTGATGAATTTTTTAGGTCGAGTAAACAAATTTTCCTAATCTTTCTGTTCAAGCGCCATCTAC”, the binding signal is 0.925 RPM ratio (pull-down/input).

Turning to “GATGATTGTTCTCCCAGCTGATGAATTGTTGGTTTCGAGTAAACAAATTTTCCTAATCTTTCTGTTCAAGCGCCATCTAC”, the binding signal was 1.89 RPM ratio (pull-down/input).

Consider “GATGATTGTTCTCCCAGCTGATGAATTGTTGTGTTCGAGTAAACAAATTTTCCTAATCTTTCTGTTCAAGCGCCATCTAC”, for which the binding signal is 2.57 RPM ratio (pull-down/input).

For the sequence “GATGATTGTTCTCCCAGCTGATGAATTTTTTTCATCGAGTAAACAAATTTTCCTAATCTTTCTGTTCAAGCGCCATCTAC”, the binding signal was 1.02 RPM ratio (pull-down/input).

“GATGATTGTTCTCCCAGCTGATGAATTTGGTTTATCGAGTAAACAAATTTTCCTAATCTTTCTGTTCAAGCGCCATCTAC”: the binding signal was 1.32 RPM ratio (pull-down/input).

As for “GATGATTGTTCTCCCAGCTGATGAATTCGTTGTATCGAGTAAACAAATTTTCCTAATCTTTCTGTTCAAGCGCCATCTAC”, the binding signal was 1.3 RPM ratio (pull-down/input).

Take “GATGATTGTTCTCCCAGCTGATGAATTGCAAAGCTCGAGTAAACAAATTTTCCTAATCTTTCTGTTCAAGCGCCATCTAC”: the binding signal is 1.09 RPM ratio (pull-down/input).

Turning to “GATGATTGTTCTCCCAGCTGATGAATTTAGTGAATCGAGTAAACAAATTTTCCTAATCTTTCTGTTCAAGCGCCATCTAC”, the binding signal was 0.958 RPM ratio (pull-down/input).

As for “GATGATTGTTCTCCCAGCTGATGAATTCGGCTCCTCGAGTAAACAAATTTTCCTAATCTTTCTGTTCAAGCGCCATCTAC”, the binding signal was 0.747 RPM ratio (pull-down/input).

Turning to “GATGATTGTTCTCCCAGCTGATGAATTCCCACGATCGAGTAAACAAATTTTCCTAATCTTTCTGTTCAAGCGCCATCTAC”, the binding signal was 0.81 RPM ratio (pull-down/input).
